This is one part of a sample in which hits are shown more often than they occur.
BL2 CD40 inh – CD40 pathway inhibition in BL2 cells; BL2 NF-kB luciferase reporter, CD40L-induced, 4 h; inhibition, % at 10 µM; 0.94% of 83,000 active; AID 1053188;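 active means mean inhibition of at least 50% with a set share of replicates also reaching that level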;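 further: 0% = neutral control wells and 100% = IKK inhibitor VII at 50 µM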
Numbers without * were called inactive; [ ] = remark or other dose.

SMILES	BL2 CD40 inh
CN(C)C(=O)c1ccc(-c2ccc3c(c2)[C@H]2[C@H](CCN2C(=O)C2CCCC2)[C@@H](CO)N3C)cc1	-11.7[25 µM]
COC(=O)c1ccc(CSc2cc(C)c3cc(C)cc(C)c3n2)o1	54.9*
CN(C)C(=O)[C@@H]1[C@@H](CO)[C@@H]2Cn3c(ccc(-c4ccccc4)c3=O)[C@H]1N2C(=O)C1CCCC1	7.1
CC(=NNc1nc2ccccc2o1)c1ncccn1	79.6*
CCS(=O)(=O)N[C@H]1C=C[C@@H](CC(=O)NCc2ccc(Cl)cc2)O[C@@H]1CO	1.2
Cc1noc(C)c1S(=O)(=O)Nc1ccc2c(c1)C(=O)N([C@H](C)CO)C[C@@H](C)[C@H](CN(C)C(=O)Nc1cccc3ccccc13)OCCCC[C@@H](C)O2	75.2*[25 µM]
Cc1cc(Sc2nnc(/N=C/N(C)C)s2)c2ccccc2n1	83.6*
CC12C(=O)OC(=O)C1(C)C1CCC2O1 (stereo not given)	74.2*[25 µM]
CCS(=O)(=O)N1CCCCN2[C@@H](CO)[C@@H](c3ccc(-c4ccccc4F)cc3)[C@@H]2C1	-16.2[25 µM]
O=C(NC1CC1)c1cccc(NC(=O)c2cn3ccccc3n2)c1	-90.0
Cc1ccc(-c2ccc(C3[C@@H]4CN(Cc5ccccc5)C[C@H]3N4)cc2)cc1 (stereo not given in full)	3.3[25 µM]
CCOC(=O)c1cc2c(ccn2C)n1Cc1ccc(C#N)cc1	54.9*
COc1ccc(NC(=O)N2CCCCN3[C@H](CO)[C@H](c4ccc(-c5ccccc5F)cc4)[C@@H]3C2)cc1	15.7[25 µM]
CC(=O)N(c1ccccc1)C1CC(C)N(C(=O)c2ccccc2)c2ccccc21 (stereo not given)	11.9
CO[C@@H](CN(C)Cc1ccc2c(c1)OCO2)[C@H](C)CN(C(=O)Nc1ccc(F)cc1)[C@@H](C)CO	-6.8[25 µM]
C[C@H]1CN(C)C(=O)c2cccc(NS(C)(=O)=O)c2O[C@H]1CN(C)S(C)(=O)=O	-1.3
COc1cccc(NC(=O)N(C)C[C@@H]2OCc3ccccc3-c3ccccc3C(=O)N([C@@H](C)CO)C[C@@H]2C)c1	-11.7[25 µM]
COc1cccc(C#Cc2ccc([C@@H]3[C@@H](C#N)N(C(=O)C4CCCC4)[C@@H]3CO)cc2)c1	-27.2
CO[C@H]1CN(C)C(=O)c2cc(NC(=O)CC(F)(F)F)ccc2OC[C@H](C)N(CC2CC2)C[C@H]1C	-0.3[25 µM]
O=C(NCc1ccc2c(c1)OCO2)c1cccc(N2CCCC2=O)c1	0.3
COc1ccc(NC(=O)N2C[C@@H]3N[C@H](C2)C3c2ccc(-c3cccc(F)c3)cc2)cc1 (stereo not given in full)	-5.4[25 µM]
C[C@H]1CN([C@@H](C)CO)C(=O)c2c(c3ccccc3n2C)-c2ccccc2CO[C@@H]1CN(C)CC1CC1	-3.7
Cn1c(SCc2nc3ccccc3n2CCO)nc2ccccc21	9.4
CC(C)NC(=O)Nc1cccc2c1O[C@H](CN(C)C(=O)OC(C)(C)C)[C@@H](C)CN(C)C2=O	-35.4
c1ccc(-c2nc(NCCCn3ccnc3)c3ccccc3n2)cc1	18.3
SMILES	BL2 CD40 inh
S=C(NC1CC1)N1CCc2ccccc2C1	7.9
COc1ccc2c3c([nH]c2c1)[C@H](CO)N(C(=O)C1CCOCC1)CC31CCN(S(C)(=O)=O)CC1	12.7[25 µM]
O=C(COC(=O)c1ccco1)Nc1ccc2c(c1)OCCO2	-64.9
O=C(/C=C/Sc1ccccc1)c1ccccc1	-26.2
N#Cc1ccc(-c2ccc3c(c2)[C@@H]2[C@@H](CCN2C(=O)c2ccc4c(c2)OCO4)[C@@H](CO)N3)cc1	-13.6[25 µM]
CCS(=O)(=O)NCC[C@H]1CC[C@H](NS(=O)(=O)c2ccccc2C)[C@H](CO)O1	-10.4[25 µM]
CC(=O)Nc1ccc2c(c1)Cc1cc(N3C(=O)C=CC3=O)ccc1-2	97.0*
O=C1CCC(=O)N[C@@H](c2ccc(F)cc2)C/C=C\C[C@H](c2ccc(F)cc2)N1	-0.1[25 µM]
CN(C[C@H]1[C@@H](c2ccccc2)[C@H](CO)N1C(=O)C1CC1)C(=O)c1ccccn1	16.5[25 µM]
C[C@@H]1CN([C@H](C)CO)C(=O)CCCn2cc(nn2)CO[C@H]1CN(C)Cc1ccc(-c2ccccc2)cc1	-4.0
COc1cc(SC)ccc1-c1nc2ccncc2[nH]1	-5.8[25 µM]
COc1ccccc1CNC(=O)C[C@@H]1CC[C@@H]2[C@H](COC[C@@H](O)CN2Cc2ccc3c(c2)OCO3)O1	4.7[25 µM]
CNS(=O)(=O)c1cccc(C(=O)OCC(=O)c2ccc3c(c2)OCCO3)c1	25.0
COC(=O)c1ccc(CSc2nnc(-c3ccccc3)n2C)o1	10.4
O=C(Cc1cccnc1)N1CC(=O)N2[C@H](CO)[C@H](c3ccc(C4=CCCCC4)cc3)[C@@H]2C1	6.3
O=C(O)CCN1C(=O)/C(=C\c2ccncc2)SC1=S	5.9
C[C@@H]1CN([C@H](C)CO)C(=O)c2c(c3ccccc3n2C)-c2ccccc2CO[C@H]1CN(C)Cc1cccc(C(F)(F)F)c1	75.6*[25 µM]
CN(C)C(=O)c1cccc(-c2ccc3c(c2)[C@H]2[C@H](CCN2C(=O)C2CCCC2)[C@@H](CO)N3)c1	7.6
CC(C)Sc1nc2c(c(=O)n(C)c(=O)n2C)n1C	10.6
C[C@H]1CN([C@@H](C)CO)C(=O)Cc2cc(NS(=O)(=O)c3cccs3)ccc2O[C@@H]1CN(C)Cc1ccc(Cl)c(Cl)c1	56.9*
C[C@@H]1CCn2nncc2COC[C@H]2CCCN2C1=O	-33.8[25 µM]
N#Cc1ccc(-c2ccc([C@@H]3[C@H](CO)N4C(=O)CNC[C@@H]34)cc2)cc1	-11.9[25 µM]
O=C(C[C@H]1C[C@H]2c3cc(NS(=O)(=O)c4ccc(F)cc4)ccc3O[C@H]2[C@H](CO)O1)NC1CCCC1	1.9
CN(C)CC(=O)N1[C@H](C#N)[C@@H](c2ccccc2-c2cccc(C(=O)N(C)C)c2)[C@H]1CO	-15.7[25 µM]
N#C[C@@H]1[C@H](c2ccc(C#CC3CCCC3)cc2)[C@H](CO)N1C(=O)c1cccc(F)c1	-15.5
SMILES	BL2 CD40 inh
Cc1nnc(NC(=O)c2cc3ccccc3o2)s1	-71.8
CC=Cc1ccc2n(c1=O)C[C@@H]1[C@@H](CO)[C@H](C(=O)NCCOC)[C@H]2N1Cc1nccs1 (mixture of isomers)	5.9[25 µM]
CN1C(=O)c2cc(NC(=O)C3CCCCC3)ccc2OC[C@@H]2O[C@@H](CC(=O)NC3CCCC3)CC[C@H]21	3.5
O=C(O)c1cccnc1SCCc1ccccc1	-58.4
COc1ccc(Cl)c2sc(N(CCN(C)C)C(=O)CCS(=O)(=O)c3ccc(C)cc3)nc12	11.6
COc1ccc(S(=O)(=O)N(C)C[C@@H]2Oc3ccc(NC(=O)Nc4ccc(F)cc4)cc3CC(=O)N([C@@H](C)CO)C[C@@H]2C)cc1	3.2
O=C(CCl)N=c1sccn1Cc1ccc(Cl)cc1Cl	88.9*
CC(C)NC(=O)N1Cc2cc(C(=O)NC3CCC3)nc(-c3cccc(-c4cncnc4)c3)c2[C@@H]1CCO	9.6[25 µM]
COc1cccc(C#Cc2ccc([C@H]3[C@H](C#N)N(C(=O)C4CCCC4)[C@H]3CO)cc2)c1	-35.2
CCNC(=O)[C@H]1[C@H](CO)[C@H]2Cn3c(ccc(-c4ccc(F)cc4)c3=O)[C@H]2N1Cc1cc(F)ccc1F	14.4[25 µM]
O=C(c1ccc(S(=O)(=O)Nc2ccccc2Cl)cc1)N1CCOCC1	7.1
CC(C)[C@H](N)C(=O)N[C@H]1CCC2C3CC=C4C[C@@H](O)CC[C@]4(C)C3CC[C@@]21C (stereo not given in full)	71.0*
CC=Cc1ccc2n(c1=O)C[C@H]1[C@H](CO)[C@@H](C(=O)N[C@@H](C)c3ccccc3)[C@@H]2N1Cc1cncnc1 (mixture of isomers)	-11.0[25 µM]
O=S(=O)(c1cccc2cccnc12)N1CCN(c2ccccn2)CC1	11.2
